# Measurements: PubChem BioAssay AID595 (National Center for Advancing Translational Sciences (NCATS), 2007)
# Screen size: about 71,000 compounds; about 310 (0.44%) were called active. Where a call stands in place of a potency, no number is given. Roughly 5% stayed inconclusive and do not appear here. For the sample, actives were picked, then their nearest neighbours and some compounds at random. A number with no mark means an inactive call. The call rests on the fitted dose curve; in most records, active means well fitted curve in either direction with a large enough effect; inconclusive means small, poorly fitted or top-dose-only effect, or another doubt; inactive means flat fitted curve, though single readings scatter.
# Tested on: Hsp90 C-terminal peptide / TPR2A (Hop) interaction, human
# Assay: qHTS Assay for Disrupters of an Hsp90 Co-Chaperone Interaction
# Conditions: AlphaScreen TPR2A-His6 binding biotin-Hsp90 C-terminal peptide; series mostly up to 57 µM
# Description: NIH Chemical Genomics Center [NCGC]
# NIH Molecular Libraries Screening Centers Network [MLSCN]
# Hsp90 (heat shock protein 90) is the essential molecular chaperone and it accounts for 1-2% of all cytosolic proteins and is critical for the activity of diverse cellular proteins that are involved in a variety of cellular processes, including development, cell cycle, and steroid hormone signaling. Its client proteins include signaling kinases such as IGF1R, Akt, v-Src, Raf-1; regulators of cell survival such as Bcr-Abl; and transcription factors such as mutated p53, estrogen and progesterone receptors. Hsp90 has emerged as an important target for cancer treatment due to its essential role in maintaining transformation and regulating the function of oncogenic signaling proteins.
# The in vivo function of Hsp90 is regulated by the binding and hydrolysis of ATP at its N-terminal. Geldanamycin binds to ATP site and inhibit Hsp90 function. Geldanamycin and its analogues are under clinical trials in cancer patients.
# This domain contains the binding site for tetratricopeptide repeat (TPR) domains on HOP (Hsp Organizing Protein). TPR is a structural motif used by a significant number of cochaperones by which the in vivo function of Hsp90 is regulated. TPR2A on HOP binds specifically to MEEVD motif of the C-terminal of Hsp90.
# A homogeneous AlphaScreen is developed to assess the interaction between TPR2A and MEEVD motif of the C-terminal of Hsp90 by using the isolated TPR2A domain and a synthesized 20mer Hsp90 C terminal peptide. AlphaScreen is two bead-based proximity-dependent chemical energy transfer luminescent assay platform. TPR2A-His-6 and biotinylated Hsp90 C terminal peptide will bring streptavidin donor beads and nickel chelate acceptor beads to a proximity range (less than 200 nm), and subsequently lead a chemical luminescent reaction upon exciting donor beads with 680 nm laser. Inhibition of TPR2A and MEEVD motif interaction by small molecules could attenuate or abolish this chemical luminescent reaction.
# Counter screening: Biotinylated-His-6 (PerkinElmer) can be utilized as a counter screen, as it serves as a linker to bring streptavidin beads and nickel chelate beads together. The counter screen can exclude alpha screen platform false positives due to small molecules being metal chelators, biotin analogues and imidazole analogues, or due to interfering with oxygen release from donor beads. Such an assay should be utilized to qualify any activity observed in this screen.
# NCGC Assay Protocol Summary:
# The assay was performed on 1536-well white plate (untreated solid bottom). Liquids were dispensed by 1536-well plate washer (Kalypsys, San Diego, CA). Plates were read on EnVision (PerkinElmer, Boston, MA).TPR2A-His6 was produced using a bacteria expression system and purified using a well developed method (Ghosh et al., 2000). Hsp90 C terminal 20-mer peptide with or without an N-terminal biotin group are synthesized using automated solid phase synthesis by the Yale Keck facility. The composition of assay buffer was (in mM) 25 HEPES, 100 KCl, 2 MgCl2 and 2 DTT; 0.1% BSA and 0.01% Tween-20. TPR2A-His6 binding to biotin-Hsp90 will bring streptavidin donor beads and nickel chelate acceptor beads (PerkinElmer) together and can be measured by Alpha reading by EnVision (PerkinElmer). Free Hsp90 blocks biotin-Hsp90 binding to TPR2 and serves as a positive control in the current asssay.
# The assay was performed at room temperature. All compounds were screened as titrations from […] to 46 uM final concentration. The assay was performed in 1536-well format plates (untreated white solid bottom, Corning Inc.) as follows:
# Sequence,Parameter,Value,Description
# 1,Reagent,3 uL TPR2A-His6,Final concentration was 5nM
# 2,Compound,23 nL,Final titration was from 0.7 nM to 46 uM
# 3,Time,15 minutes,Room temperature
# 4,Reagent,1 uL biotin-Hsp90,With and without free Hsp90. Final concentration was 10 nM for biotin-Hsp90 and 10uM for free Hsp90.
# 5,Time,1 hour,Room temperature
# […]
# Potency means the concentration at half of the fitted maximal effect.
Compound,"activity change, negative = inhibition",Potency
O=c1c(CCc2ccccc2)nc2cncnc2n1C1CC1,inactive,–
CCN(CC)S(=O)(=O)N1CCC(C(=O)NC(C)CCc2ccccc2)CC1 (configuration not stated),inactive,–
Oc1c(C(c2ccccn2)N2CCOCC2)ccc2cccnc12 (configuration not stated),–,2 µM (active)
CC(C)[C@@H](CC(=O)N[C@@H]1CCNC[C@H]1C(=O)N[C@H](CC(=O)N[C@@H](CCC(=O)O)CC(=O)O)Cc1ccccc1)NC(=O)C[C@H](CO)NC(=O)[C@@H]1CNCC[C@H]1N,inactive,–
CS(=O)(=O)N1CCC2(CC1)CN(Cc1ccccc1)C2,inactive,–
COc1cccc(Cn2c(=O)c(-c3ccccc3)nc3cnc(OC)nc32)c1,inactive,–
Cc1ccc(CNC(=O)C2CC(=O)N(C3CCCCCCC3)C2)cc1 (configuration not stated),inactive,–
Nc1ccc2c3c(cccc13)C(=O)NC2=O,inactive,–
CCCC[C@@H]1C[C@H]1C(NC(=O)c1ccc(-c2ccccc2)cc1)c1ccc(-c2ccccc2)cc1 (some centres not stated),inactive,–
CN1CCc2[nH]nc(-c3n[nH]c4c3CN(C)CC4)c2C1,-1.93% [at 11 µM],–
COC(=O)[C@@H]1[C@H]2C[C@H]3c4[nH]c5cc(OC)ccc5c4CCN3C[C@@H]2C[C@@H](OC(=O)c2cc(OC)c(OC)c(OC)c2)[C@@H]1OC,inactive,–
Clc1ccc(Cc2nnc(-c3cccs3)o2)cc1,inactive,–
NCC(=O)[C@@H](O)[C@H](O)[C@H](O)CO,-1.57% [at 11 µM],–
CC1=C(C(=O)OCc2ccccc2)C(c2ccc(C(F)(F)F)cc2)NC(=O)N1CCCCCC(=O)O (configuration not stated),inactive,–
C[C@]1(O)CC[C@H]2[C@H]3CC=C4N5CCN=C5CC[C@@]4(C)[C@H]3CC[C@@]21C,-4.96% [at 11 µM],–
Cc1ccc2[nH]c(=O)c(-c3nc4c(C)cccn4c3NCc3ccco3)cc2c1,inactive,–
CN1CCN(S(=O)(=O)c2ccc3[nH]cc(C(=O)O)c(=O)c3c2)CC1,inactive,–
CN1CCN(c2ncc3nc(-c4ccc(Cl)cc4)c(=O)n(-c4ccccc4)c3n2)CC1,inactive,–
COc1cc([C@H]2c3cc4c(cc3[C@@H](O[C@@H]3O[C@H]5CO[C@@H](C)O[C@]5(O)C[C@H]3O)[C@@H]3COC(=O)[C@H]23)OCO4)cc(OC)c1O,inactive,–
COc1ccccc1CNc1ncncc1-c1cccc(NS(C)(=O)=O)c1,inactive,–
CCN(Cc1ccncc1)C(=O)[C@@H](CO)c1ccccc1,inactive,–

Compound,"activity change, negative = inhibition",Potency
O=C(c1cccnc1NCc1ccccc1)N1CCOCC1,inactive,–
Cc1ccc(/C(=C/CN2CCCC2)c2ccccn2)cc1,inactive,–
COc1ccc(CC(=O)Nc2ccc3c(c2)CCC3)cc1S(=O)(=O)N1CCOCC1,inactive,–
Cc1c(NC(=O)c2cccnc2)c(=O)n(-c2ccccc2)n1C,inactive,–
COCCNc1ccnc(-c2cccc(NS(C)(=O)=O)c2)n1,inactive,–
Cc1cc(Cl)ccc1OCC(=O)Oc1c(Cl)c(Cl)c(Cl)c(Cl)c1Cl,0.356% [at 11 µM],–
C[C@@H]1C[C@H]2[C@@H]3C[C@H](F)C4=CC(=O)C=C[C@@]4(C)[C@]3(F)[C@H](O)C[C@]2(C)[C@@]1(O)C(=O)CO,inactive,–
COCCNc1cc(-c2c(C)noc2C)ncn1,inactive,–
Cn1c(=O)c(-c2ccccc2)nc2cnc(N3CCNCC3)nc21,inactive,–
Cc1cc(C)c2nc(N3CCCC3)c(C#N)cc2c1,inactive,–
CCC[C@H]1C(=O)N2C(N(C)C)=Nc3ccc(C)cc3N2C1=O,-4.06% [at 26 µM],–
c1ccc2c(c1)-c1ccccc1C2N1CC2CCC(CC2)C1,2.37% [at 11 µM],–
Cc1nc2cnc(Oc3cccc(Cl)c3)nc2n(C2CC2)c1=O,inactive,–
O/N=C1\CC2(Cc3nonc31)OCCO2,inactive,–
CCCn1c(-c2ccc(F)cc2)nc2c(NCC3CCCN3CC)nc(C)nc21 (configuration not stated),inactive,–
COc1ccccc1CCn1c(=O)c(-c2cn(C)c3ccccc23)nc2cncnc21,–,0.631 µM [activator] (active)
NS(=O)(=O)c1ccc(NS(=O)(=O)/C=C/c2ccccc2)cc1,inactive,–
CN1C(=O)C[C@H](c2ccccc2)C1=O,inactive,–
O=S(=O)(c1ccccc1)N1CCC2(CC1)CN(Cc1nccs1)C2,inactive,–
Clc1ccc(C(c2ccc(Cl)cc2)n2cc[n+](C[C@@H](OCc3ccc(Cl)cc3Cl)c3ccc(Cl)cc3Cl)c2)cc1,inactive,–
CC[C@]1(C)CC(=O)NC1=O,inactive,–

Compound,"activity change, negative = inhibition",Potency
OC(COc1ccc2ccccc2c1)CN1CCOCC1 (configuration not stated),inactive,–
CC[C@@H]1Cc2cc(O)ccc2C2=C1c1ccc(O)cc1C[C@H]2CC,inactive,–
Cc1cccc(CNc2cc(-c3ccccc3Cl)ncn2)c1,inactive,–
CCOC(=O)c1nc(N)sc1C(=O)OCC,inactive,–
CC(C)C[C@@H](CC(=O)N[C@@H](CCC(=O)O)CC(=O)O)NC(=O)[C@@H]1CCCC[C@H]1NC(=O)C[C@@H](NC(=O)C[C@H](Cc1c[nH]c2ccccc12)NC(=O)[C@@H]1CCCC[C@H]1N)C(C)C,–,5.01 µM (active)
CCn1ccnc1C[C@@H]1COc2ccccc2O1,inactive,–
Cc1ccc(S(=O)(=O)C(C#N)c2nc3ccccc3nc2N2CCCC2)cc1C (configuration not stated),inactive,–
CN1CCN(S(=O)(=O)c2ccc(NC(=O)C3CCCO3)cc2)CC1 (configuration not stated),inactive,–
Oc1cc2c(cc1O)CN(C(=S)NCCc1ccc(Cl)cc1)CCC2,inactive,–
COC(=O)C(CC(=O)Nc1cc(C)ccc1C)Nc1ccccc1OC (configuration not stated),inactive,–
ON=C1/C(=N\O)CC2(C/C1=N/O)OCCO2,–,12.6 µM (active)
CN(C)CCCn1c2ccccc2c2cnccc21,-5.16% [at 11 µM],–
COC(=O)C1(C)C=CCN1C(=O)c1ccccc1 (configuration not stated),inactive,–
O=C(O)[C@@H]1[C@@H](C(=O)O)[C@]23C[C@@]2(C(=O)O)[C@]2(C(=O)O)CCC3=C3CCCC312,0.013% [at 11 µM],–
COc1ccc(C(=O)N2CCC[C@@]3(CCN(C(=O)NC(C)C)C3)C2)cc1,inactive,–
COC(=O)[C@H]1[C@H]2C[C@H]3c4[nH]c5ccccc5c4CCN3C[C@@H]2CC[C@@H]1O,inactive,–
CN1CCN(c2cc(=O)n(-c3ccc(Cl)cc3)c(=O)[nH]2)CC1,inactive,–
CC1=C(C(=O)Nc2ccc(Cl)cc2)C(c2ccco2)NC(=O)N1 (configuration not stated),inactive,–
CCNc1ncc2ncc(=O)n(CCc3ccccc3)c2n1,inactive,–
C=CC(=C)CCC=C(C)C,inactive,–
